# Compounds with a hit are over-represented: about 18% of the library has one in this group of screens.
# DT40 TDP1 CPT – qHTS for Inhibitors of human tyrosyl-DNA phosphodiesterase 1 (TDP1): qHTS in cells in presence of CPT; chicken DT40 Tdp1-/-;hTDP1 cells + 20 nM CPT, ATP luminescence, 48 h; Potency, µM (doses to about 46.2 µM), inactives show at the top dose activity change, negative = growth inhibition, usual class: inhibitors; hit rate 12% among 420,000; AID 686979, 2013; note: potency is the fitted concentration of half-maximal effect; nearly all actives have a fitted effect of over 55% in size
#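 Chicken DT40 Tdp1-/- cells complemented with human TDP1, 400 cells/well, exposed to compounds plus 20 nM camptothecin for at least 48 h at 37 C; viability read as ATP content by CellTiter-Glo luminescence.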
# TDP1 cell noCPT – qHTS for Inhibitors of human tyrosyl-DNA phosphodiesterase 1 (TDP1): qHTS in cells in absence of CPT | DT40 Tdp1-/- hTDP1 cells, no CPT, ATP luminescence, 48 h | Potency, µM (highest dose often 46.2 µM), for the others: at the highest dose activity change, negative = growth inhibition, usual class: inhibitors | hit rate 15% among 420,000; note: potency is the fitted concentration of half-maximal effect; nearly all actives have a fitted effect of over 55% in size
#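 Camptothecin absent (DMSO only). Human TDP1-complemented DT40 knockout cells, 400 cells/well, 37 °C for minimum 48 hr; ATP measured via CellTiter-Glo, 30 min dark incubation, luminescence.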
# IL-1B inflam inh – qHTS for Inhibitors of Inflammasome Signaling: IL-1-beta AlphaLISA Primary Screen. THP-1 LPS/ATP IL-1B secretion, AlphaLISA, 16 h; active compounds read low. activity change, % at 57.5 µM. hit rate 4.7% among 360,000; in the data active = activity change below about -50%; inconclusive = mostly about -30% to -49%
#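 THP-1 cells pretreated 1 hr with compounds (up to 57.5 uM final), then stimulated with LPS (250 ng/mL final) plus ATP (1.25 mM final); secreted IL-1B measured by AlphaLISA after 16 hr, decreased signal indicating inhibition.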
# LDHA block – qHTS assay for inhibitors of human lactate dehydrogenase. L-lactate dehydrogenase A chain (Homo sapiens), P00338. AID 1347041, 2019. purified LDHA, NADH/diaphorase-resazurin fluorescence; active compounds read low. hit rate 0.15% among 480,000. activity change, % (values are at about 110 or 230 µM); in the data active = activity change below about -30%; inconclusive = mostly about -25% to -30%;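 note: plate controls were DMSO wells for no effect and wells without enzyme for full effect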
#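 Human LDH5 (2 nM) was incubated with 0.06 mM NADH and 0.2 mM pyruvate for 5 min at room temperature in Tris pH 7.4. Remaining NADH was coupled through diaphorase/resazurin, and resorufin fluorescence was read at 0 and 20 min.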
# VP16 counter – VP16 counterscreen qHTS for inhibitors of ROR gamma transcriptional activity; AID 2546, 2010; Potency, µM (top dose mostly 53.6 µM), for the others: top-dose activity, negative = inhibition, most hits filed as inhibitors; Drosophila S2 Gal4-VP16 UAS-luciferase, luminescence, 20 h; hit rate 3.5% among 310,000;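 note: Gal4-VP16 expression switched on by copper sulfate through the metallothionein promoter; potency is the fitted concentration of half-maximal effect; nearly all actives have a fitted effect of over 50% in size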
# RORg inh – qHTS for inhibitors of ROR gamma transcriptional activity. Nuclear receptor ROR-gamma (Mus musculus), P51450. Drosophila S2 Gal4-RORgamma UAS-luciferase reporter, 20 h. Potency, µM (top dose mostly 53.6 µM), without a hit: top-dose activity change, negative = inhibition, hits mostly inhibitors. hit rate 5.4% among 310,000; note: potency is the fitted concentration of half-maximal effect; nearly all actives have a fitted effect of over 60% in size
# Target sequence (P51450 whole entry, looked up, the tested form may be a part): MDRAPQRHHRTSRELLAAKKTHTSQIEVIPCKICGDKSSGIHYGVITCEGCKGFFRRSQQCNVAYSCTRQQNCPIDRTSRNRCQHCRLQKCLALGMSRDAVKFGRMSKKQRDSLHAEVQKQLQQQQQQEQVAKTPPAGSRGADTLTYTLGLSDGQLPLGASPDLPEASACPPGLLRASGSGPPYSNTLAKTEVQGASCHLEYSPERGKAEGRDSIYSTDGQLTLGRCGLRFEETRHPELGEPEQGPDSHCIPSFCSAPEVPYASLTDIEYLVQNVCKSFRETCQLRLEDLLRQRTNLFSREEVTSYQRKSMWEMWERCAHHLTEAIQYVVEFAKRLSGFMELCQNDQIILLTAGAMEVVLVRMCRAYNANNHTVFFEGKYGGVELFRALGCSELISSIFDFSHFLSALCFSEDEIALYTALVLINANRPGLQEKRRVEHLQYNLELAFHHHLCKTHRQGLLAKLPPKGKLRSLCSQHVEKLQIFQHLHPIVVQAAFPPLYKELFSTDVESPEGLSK
#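 Read-out: Photinus luciferase luminescence; inhibitors lower reporter signal. Insect Schneider cells with Gal4-ROR gamma fusion under metallothionein promoter, UAS reporter; 700 uM final copper sulfate induction, 20 hr, ambient temperature.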
# Starred values were filed as active, the others as inactive; ? = inconclusive; nt = no result shown. Unless noted, calls come from the whole dose curve; as a rule, active = well fitted curve in the direction sought with a large enough effect; inconclusive = small, poorly fitted or top-dose-only effect, or another doubt; inactive = no such curve, though single readings can be large; an effect the other way counts as inactive or inconclusive. Unless noted, % is set by controls: 0 for no effect and ±100 for the full control effect.
SMILES,DT40 TDP1 CPT,TDP1 cell noCPT,IL-1B inflam inh,LDHA block,VP16 counter,RORg inh
Cc1ccc2c(c1)-c1ccccc1C2=O,nt,nt,nt,5,nt,nt
CCOC(=O)C1CCCN(C(=O)c2ccc3c(=O)n(Cc4ccccc4OC)c(=S)[nH]c3c2)C1 (stereo unspecified),?,18µM*,24,-3,?,?
CCOC(=O)[C@]12CCC=C1N(Cc1ccc3c(c1)OCO3)C(=O)[C@H](CC(=O)NCc1ccccc1)C2,?,?,0,7,nt,nt
Cc1ccc(CNC(=O)Cn2c(=O)n(Cc3ccccc3)c(=O)c3sc4ccccc4c32)cc1,?,?,nt,-8,nt,nt
Cc1ccsc1-c1cc2nc(NCCOc3ccccc3Cl)n(C)c(=O)c2s1,?,?,-10,-4,nt,nt
COc1cc(Nc2nc3c(S(=O)(=O)c4ccc(C)c(C)c4)nnn3c3ccsc23)cc(OC)c1,9.2µM*,13µM*,nt,-9,nt,nt
CC(C)CN(CC(N)=O)CC(=O)N(C)C1(C#N)CCCCC1,nt,nt,nt,-10,nt,nt
COc1ccc(-c2nc3ccccc3c(=O)[nH]2)cc1,-21%,-20%,18,-4,-21%,?
COc1ccc(CCNC(=O)c2cnc3sc(N4CCC(C)CC4)nn3c2=O)cc1OC,2.6µM*,3.7µM*,nt,-1,nt,nt
CC/C(=N\NC(C)=O)c1ccc(OC(F)F)cc1,nt,nt,nt,nt,-1%,26%
COc1ccc2[nH]cc(CCNc3cc(-c4ccc5c(c4)OCO5)ncn3)c2c1,?,21µM*,nt,nt,8%,26%
Cc1ccc(Sc2ccc(CO)cc2[N+](=O)[O-])cc1,13%,?,0,-8,6%,-3%
O=C(c1cc(S(=O)(=O)N2CCCCC2)ccc1N1CCOCC1)N1CCCc2ccccc21,nt,nt,nt,8,nt,nt
Cc1ccc(C(CNC(=O)COc2cc(C)cc(C)c2)N2CCCCC2)cc1 (stereo unspecified),nt,nt,nt,4,nt,nt
Cc1ccc(Cn2c(C(=O)O)c(CNCCc3cccs3)c3ccc(C)cc32)cc1,?,-21%,nt,-1,nt,nt
COc1ccc(-n2c(=O)c3sc4ccccc4c3n(Cc3ccccc3)c2=O)cc1,?,-26%,nt,1,nt,nt
CC1CC2(CC(C)(C(=O)CSc3n[nH]c(-c4ccccc4Cl)n3)OC2=O)C(=O)O1 (stereo unspecified),-9%,-1%,20,3,?,10µM*
COc1cccc2cc(C(=O)N(C)CCOc3cccc(Cl)c3)c(=O)oc12,nt,nt,nt,2,nt,nt
COC(=O)[C@@]1(Cc2ccc(F)cc2)[C@H]2c3cc(C(=O)N4CCCC4)n(Cc4ccccc4)c3C[C@H]2CN1C(=O)c1ccccc1,?,23µM*,-51*,-5,-19%,32%
Nc1c(S(=O)(=O)c2cccs2)c2nc3ccccc3nc2n1Cc1cccs1,?,?,0,1,6%,-12%
Cc1nc([N+](=O)[O-])c(Br)n1CC(=O)c1ccc(Br)cc1,7.3µM*,8.2µM*,-84*,-2,?,11µM*
CCc1ccc(S(=O)(=O)c2cnc3ccc(OC)cc3c2N2CCCC(C)C2)cc1 (stereo unspecified),16µM*,?,nt,11,nt,nt
O=C(OCc1ccc(Cl)cc1)c1ccc(N2CCOCC2)nc1,nt,nt,nt,0,nt,nt
C(=N\Nc1nc(N2CCCC2)nc(N2CCCC2)n1)/c1ccccc1OCc1ccccc1,?,?,?,0,-21%,2.8µM*
COc1cccc(CNC(=O)CSc2nc3ccccc3nc2Cc2ccccc2)c1,?,?,nt,-1,nt,nt
SMILES,DT40 TDP1 CPT,TDP1 cell noCPT,IL-1B inflam inh,LDHA block,VP16 counter,RORg inh
N#Cc1cc2c(nc1N1CCN(C(C(=O)O)c3c[nH]c4ccccc34)CC1)CCCC2 (stereo unspecified),nt,nt,nt,-1,nt,nt
C#CCNC(=O)C1=C[C@@H](c2ccc(C#C)cc2)[C@H](CCCO)[C@@H](OCC)O1,-24%,-22%,1,-4,4%,2%
CC1CN(c2nc(-c3ccsc3)nc3ccccc23)CCO1 (stereo unspecified),nt,nt,nt,-6,nt,nt
CCC(C)Sc1nnc(CNC(=O)C23CC4CC(CC(C4)C2)C3)n1C1CCCCC1 (stereo unspecified),?,?,?,0,?,11µM*
Clc1ccc2ncnc(NCc3ccc4c(c3)OCO4)c2c1,3.2µM*,2.5µM*,nt,nt,7.9µM*,?
N#Cc1ccc(C(=O)Nc2nnc(-c3ccco3)o2)cc1,?,6.5µM*,28,6,3.2µM*,1µM*
O=C(CCSC1CCc2ccccc2NC1=O)Nc1ccc2c(c1)OCCO2 (stereo unspecified),nt,nt,nt,4,nt,nt
CC(C)CCNC(=O)c1cc2ccccc2oc1=O,nt,nt,nt,-2,nt,nt
COc1cccc(C(C)(O)c2nc(-c3ccc(OC)c(OC)c3)cs2)c1 (stereo unspecified),?,?,-25,-2,nt,nt
COC(=O)COc1ccc(C(=O)Cn2c(NCCCO)nc3ccccc32)cc1,-4%,-7%,-93*,2,nt,nt
Cc1cc(C(=O)CSc2nc(N)cc(N)n2)c(C)n1-c1cccc(C(F)(F)F)c1,23µM*,?,-11,2,-5%,?
O=C(NN=C1C2CC3CC(C2)CC1C3)c1ccccc1O,3%,4%,206,0,-28%,13µM*
COc1ccc(Cc2nc(=S)[nH][nH]2)cc1Br,2%,-21%,23,-5,?,7.9µM*
CCn1c2ccccc2c2cc(/C=N/n3cn[nH]c3=S)ccc21,?,?,-12,-12,7.1µM*,1.1µM*
Cc1ccc(/C(O)=C2\C(=O)C(=O)NC2c2ccccc2)cc1 (stereo unspecified),nt,nt,nt,2,nt,nt
CCOC(=O)c1c(C)[nH]c(N=Nc2cccc(OC)c2)c1C,-5%,?,-67*,1,-16%,4µM*
COc1cccc(-c2cnc3c(NC(C)=O)cc(-c4cc(OC)c(OC)c(OC)c4)cn23)c1,?,?,0,2,nt,nt
COCCCNC(=S)N1CCN(c2ccccc2)CC1,5%,0%,27,-9,24%,24%
Cc1cc(Cl)ccc1OCCCc1n[nH]c(=S)n1Cc1ccccc1,nt,nt,nt,-3,nt,nt
COc1ccc(-n2c(C)cc(C3=NNC(=NC4CC4)SC3)c2C)cc1,?,23µM*,?,-12,?,-20%
Cc1cccc(CC2C(=O)Nc3ccccc32)c1 (stereo unspecified),?,21µM*,nt,-3,nt,nt
O=C(NC(=S)N(CCO)Cc1ccccc1)c1cc(Br)ccc1Cl,?,?,-12,-17,1.8µM*,0.79µM*

# Screening results: PubChem BioAssay, National Center for Advancing Translational Sciences (NCATS)
